Results from PubChem BioAssay.
Inconclusive results are not listed. Calls of active or inactive are those of the source.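 Rule for the calls, unless noted: active = viability at or below 27.92% in each of two runs, the all-compound median minus 4 SD; inconclusive = no clear call, values can overlap the other calls; inactive = the rest.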

Key:
[1] = reducers of endogenous Her2 protein level, primary screen, SKBR3 breast tumor cells, AlphaScreen, ATP viability (AID 461;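 active = Her2 level under about 52% in both replicate screens, with viability over 70% of control, limit read from the data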;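 for Her2 level: lower value means less Her2 protein in the cells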;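 for viability: percent of carrier control wells set as 100% viability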); conditions: 18-24 h, measured here: SKBR3 viability, ATP luminescence, at 10 µM
[2] = biological target: Receptor tyrosine-protein kinase erbB-2 (Homo sapiens) (UniProt P04626); experiment: as above; conditions: 18-24 h, at 10 µM, stronger effect = lower value
[3] = SK-BR-3 cell growth inhibitors, pilot screen, 24 h, human (AID 572;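 active = viability at or below 10% of carrier control in both of two separate runs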;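 note: compound exposure lasted between 18 and 24 h rather than exactly 24 h; 100% = carrier-treated control wells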); conditions: SK-BR-3 viability, CellTiter-Glo luminescence, at 10 µM, stronger effect = lower value
[4] = HUVEC growth inhibition – cell-based, human, primary screen (AID 575;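 active = viability at or below 30% in both replicate assays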;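 note: 100% = median of untreated cell wells with 0.1% DMSO on each plate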); conditions: HUVEC proliferation, CellTiter-Glo luminescence, 72 h; at 10 µM; stronger effect = lower value
[5] = growth inhibitors of H69AR lung tumor, primary screen, human, duplicate replicates (AID 580;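 active = viability at or under a set limit in both replicates, limit being median viability minus 3 SD, cut at about 48% in these data, passing the limit was not always enough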;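 note: 100% = mean luminescence of untreated wells and 0% = no signal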); conditions: H69AR lung tumor cells viability, ATP luminescence, 72 h; at 10 µM; stronger effect = lower value
[6] = reversal of MRP1-mediated doxorubicin resistance, pilot screen, H69AR cells, doxorubicin co-treatment (AID 601;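 active = viability loss from added drug above about 55%, and viability with drug at most 40%, in both replicates, limit read from the data, passing the limit was not always enough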); conditions: CellTiter-Glo, 72 h, at 10 µM; for differential viability (reversal): stronger effect = higher value
[7] = 384-well plate pilot, post-Golgi transport modulator project, inhibition of yeast transport mutant growth (AID 636; in the data active = inhibition above about 31%); conditions: absorbance 615 nm, about 18 h, stronger effect = higher value
[8] = growth suppression of yeast trafficking mutant, preliminary HTS, modulators of trafficking downstream of Golgi apparatus project, 1536-format plate, OD 615 nm (AID 637; in the data active = inhibition above about 30%); conditions: yeast transport mutant growth, absorbance 615 nm, 18 h; stronger effect = higher value
[9] = OD615 S. cerevisiae growth inhibition, permissive medium, pilot counter-assay, permissive growth control for S. cerevisiae lifespan shortening project (AID 705;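 active = growth inhibition above 25% in both replicates, a cutoff set 3 SD above the mean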); conditions: OD615, 24 h, at 10 µM, stronger effect = higher value
[10] = Restrictive medium S. cerevisiae growth inhibition, OD615, pilot screen of yeast lifespan reduction project, restrictive growth control (AID 706;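 active = growth inhibition above a set limit, 3 SD over mean compound inhibition, in both replicates, cut at about 43% in these data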;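 note: modified DeaD lifespan yeast strain shifted to restrictive glucose medium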); conditions: OD615, 48 h, at 10 µM, stronger effect = higher value
[11] = viability gain of MRP-1-high H69AR cells under doxorubicin, pilot screen, MRP-1 activator project, CellTiter-Glo, duplicate (AID 807;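 active = viability increase at or above a cutoff of the median across tested compounds plus 3 SD, cut at about 8.5% in these data, passing the limit was not always enough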;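 note: compound pretreatment 18-22 h then 72 h combined with doxorubicin; 0% = doxorubicin alone and 100% = vehicle without doxorubicin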); conditions: H69AR viability with doxorubicin, CellTiter-Glo luminescence; at 10 µM; stronger effect = higher value
[12] = growth suppression of beta-catenin knockout HCT116, pilot screen, human colon tumor cells (AID 823;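 active = cell viability at or below a set limit in both duplicate runs, the limit being the all-compound median minus 4 SD, cut at about 23% in these data, passing the limit was not always enough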;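 note: 0% = wells killed by 20 µM Hyamine and 100% = untreated DMSO cell wells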); conditions: CellTiter-Glo, 60 h, at 10 µM, stronger effect = lower value
[13] = growth suppression of PTEN-deleted HCT116, pilot screen, cell-based, HCT116 clonal line, CellTiter-Glo (AID 824); conditions: 60 h, at 10 µM, stronger effect = lower value;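 note: 0% = 20 µM Hyamine control and 100% = vehicle cell control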
[14] = inhibitors of the yeast RAM network, pilot screen, dse1pr::URA3 reporter, 5-FOA selection (AID 869;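 active = inhibition over a set limit, the all-compound mean plus 3 SD, in both replicate runs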;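 note: 0% = DMSO wells with no growth and 100% = 10 µM 1-NA-PP1 with full growth; RAM network block rescues cells from 5-FOA so hits raise OD615 growth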); conditions: S. cerevisiae dse1pr::URA3 5-FOA growth, OD615, 2 d; at 10 µM; stronger effect = higher value; strain carries analog-sensitive mutant Cbk1 kinase
[15] = RAM signaling pathway blockade in yeast – S. cerevisiae, Pdr1DBD-CYC8 efflux-inhibited sensitized strain, primary screen (AID 1298;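 active = RAM network inhibition above 8.4% in each of two replicates, 3 SD over the compound average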;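 note: 0% = DMSO untreated cells without growth and 100% = 10 µM 1-NA-PP1 full growth; higher means more yeast growth rescued from 5-FOA killing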); conditions: S. cerevisiae cbk1-as DSE1-URA3 strain, 5-FOA growth OD615, 2 d; at 50 µM; stronger effect = higher value
[16] = H69AR cells + 2 uM doxorubicin, measured here: viability with 2 uM doxorubicin, stronger effect = lower value
[17] = H69AR cells, compound alone cytotoxicity

Sequence of Receptor tyrosine-protein kinase erbB-2 (Homo sapiens) (P04626 whole entry, looked up): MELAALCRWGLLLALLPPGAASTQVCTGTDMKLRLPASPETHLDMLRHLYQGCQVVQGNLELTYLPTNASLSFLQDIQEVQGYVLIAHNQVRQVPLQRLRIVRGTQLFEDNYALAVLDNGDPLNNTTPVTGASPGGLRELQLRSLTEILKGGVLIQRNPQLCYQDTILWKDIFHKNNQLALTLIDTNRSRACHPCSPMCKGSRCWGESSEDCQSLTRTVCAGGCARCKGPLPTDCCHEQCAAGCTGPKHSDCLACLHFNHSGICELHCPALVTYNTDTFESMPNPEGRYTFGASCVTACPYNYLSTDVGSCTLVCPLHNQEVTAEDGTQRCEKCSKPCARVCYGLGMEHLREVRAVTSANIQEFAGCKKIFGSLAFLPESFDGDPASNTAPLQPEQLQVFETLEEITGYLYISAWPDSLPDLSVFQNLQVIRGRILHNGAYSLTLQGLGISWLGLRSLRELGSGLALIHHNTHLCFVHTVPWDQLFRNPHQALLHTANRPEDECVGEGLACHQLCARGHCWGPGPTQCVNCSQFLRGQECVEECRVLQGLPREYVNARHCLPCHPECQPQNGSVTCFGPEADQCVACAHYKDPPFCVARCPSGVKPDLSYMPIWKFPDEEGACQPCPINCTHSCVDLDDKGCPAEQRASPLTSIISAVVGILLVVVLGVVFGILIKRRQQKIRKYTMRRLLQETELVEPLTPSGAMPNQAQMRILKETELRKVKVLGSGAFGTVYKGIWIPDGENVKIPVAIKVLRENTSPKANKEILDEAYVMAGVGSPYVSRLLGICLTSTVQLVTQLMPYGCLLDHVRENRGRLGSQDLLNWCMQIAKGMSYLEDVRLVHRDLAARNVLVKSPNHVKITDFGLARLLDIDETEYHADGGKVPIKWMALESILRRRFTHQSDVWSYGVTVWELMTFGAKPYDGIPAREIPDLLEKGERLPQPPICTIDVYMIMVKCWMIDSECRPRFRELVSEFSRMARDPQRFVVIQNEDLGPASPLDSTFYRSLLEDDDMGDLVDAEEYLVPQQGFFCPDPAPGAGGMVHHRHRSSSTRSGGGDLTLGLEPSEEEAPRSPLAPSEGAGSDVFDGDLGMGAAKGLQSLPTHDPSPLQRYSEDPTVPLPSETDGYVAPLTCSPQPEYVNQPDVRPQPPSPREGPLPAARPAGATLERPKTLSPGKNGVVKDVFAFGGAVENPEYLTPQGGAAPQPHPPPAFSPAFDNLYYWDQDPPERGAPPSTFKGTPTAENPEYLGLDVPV

SMILES	viability [1]	Her2 level [2]	viability [3]	viability [4]	viability [5]	differential viability (reversal) ([6]; H69AR cells + 2 uM doxorubicin)	viability [6, 16]	viability [6, 17]	inhibition [7]	inhibition [8]	growth inhibition [9]	growth inhibition [10]	viability increase [11]	viability [12]	viability [13]	inhibition [14]	RAM network inhibition [15]
CCCc1cc(C(=O)Nc2ccccc2SC)no1	86%	90.5% (inactive)	86% (inactive)	104% (inactive)	81.1% (inactive)	-3.34% (inactive)	84.4%	81.1%	0.9% (inactive)	5.67% (inactive)	-11.4% (inactive)	-21.2% (inactive)	-3.07% (inactive)	100% (inactive)	93.4% (inactive)	0.2% (inactive)	1.56% (inactive)
COC(=O)CN1C(=O)C(O)(CC(=O)c2ccc(C)cc2)c2cc(Br)ccc21 (stereo not given)	102%	96.5% (inactive)	102% (inactive)	88.2% (inactive)	81.6% (inactive)	-11.8% (inactive)	93.3%	81.6%	-0.27% (inactive)	-1.5% (inactive)	-15.5% (inactive)	2.94% (inactive)	-0.78% (inactive)	91% (inactive)	92.5% (inactive)	1.67% (inactive)	2.87% (inactive)
COc1ccc(C)cc1NC(=O)C1CCN(S(=O)(=O)c2cccc3cccnc23)CC1	80.5%	94.5% (inactive)	80.5% (inactive)	102% (inactive)	90.9% (inactive)	4.79% (inactive)	86.1%	90.9%	-5.33% (inactive)	-1.48% (inactive)	-0.795% (inactive)	-2.36% (inactive)	-2.44% (inactive)	95.3% (inactive)	86% (inactive)	1.77% (inactive)	4.45% (inactive)
COc1cc(NC(=O)c2nccnc2C(=O)O)cc(OC)c1	98%	107% (inactive)	98% (inactive)	95.7% (inactive)	109% (inactive)	18.3% (inactive)	90.6%	109%	-7.6% (inactive)	-2.3% (inactive)	-8.21% (inactive)	-1.48% (inactive)	-1.6% (inactive)	96.1% (inactive)	95% (inactive)	2.17% (inactive)	-0.31% (inactive)
Cc1sc2nc(SCC(=O)NCCO)n(C)c(=O)c2c1C	91%	108% (inactive)	91% (inactive)	104% (inactive)	88% (inactive)	-6.7% (inactive)	94.7%	88%	0.77% (inactive)	-8.33% (inactive)	-9.24% (inactive)	-20.8% (inactive)	-1.81% (inactive)	105% (inactive)	94.6% (inactive)	3.88% (inactive)	2.59% (inactive)
Cc1c(C)n(C)c2ccc(C(=O)NCc3cccs3)cc12	93.5%	87.5% (inactive)	93.5% (inactive)	95.7% (inactive)	90.7% (inactive)	16.1% (inactive)	74.6%	90.7%	-2.8% (inactive)	-4.59% (inactive)	-23.4% (inactive)	1.59% (inactive)	3.39% (inactive)	97.5% (inactive)	96.8% (inactive)	1.61% (inactive)	0% (inactive)
CCOC(=O)C(CC)Sc1ncnc2nc[nH]c12 (stereo not given)	104%	106% (inactive)	104% (inactive)	103% (inactive)	101% (inactive)	13% (inactive)	88.2%	101%	0.13% (inactive)	-7.27% (inactive)	-11% (inactive)	-11.7% (inactive)	-1.92% (inactive)	97.5% (inactive)	91.9% (inactive)	1.79% (inactive)	2.41% (inactive)
CCCCn1c(NCc2ccccc2O)nc2ccccc21	98%	124% (inactive)	98% (inactive)	79.5% (inactive)	88.1% (inactive)	4.67% (inactive)	83.4%	88.1%	-4.27% (inactive)	-2.33% (inactive)	-1.67% (inactive)	-11.8% (inactive)	-5.25% (inactive)	79.7% (inactive)	75.1% (inactive)	0.34% (inactive)	3.36% (inactive)
CCOC(=O)C1CCCN(C(=O)c2ccc(CS(=O)(=O)c3ccc(Br)cc3)o2)C1 (stereo not given)	85.5%	102% (inactive)	85.5% (inactive)	79.5% (inactive)	95.6% (inactive)	-1.7% (inactive)	97.3%	95.6%	-2.93% (inactive)	-3.83% (inactive)	-9.14% (inactive)	-18.5% (inactive)	-1.86% (inactive)	100% (inactive)	98.6% (inactive)	1.39% (inactive)	3.92% (inactive)
CCOC(=O)c1cc2c(=O)n3ccccc3nc2n(Cc2ccccc2)c1=N	77%	75.5% (inactive)	77% (inactive)	84.2% (inactive)	83.8% (inactive)	-4.5% (inactive)	88.3%	83.8%	-4.86% (inactive)	-3.28% (inactive)	-1.11% (inactive)	-8.62% (inactive)	-3.3% (inactive)	77.1% (inactive)	71.1% (inactive)	2.4% (inactive)	0.09% (inactive)
Cc1ccc(N=Cc2ccc(O)cc2O)cc1F	112%	80% (inactive)	112% (inactive)	69.3% (inactive)	81.9% (inactive)	8.83% (inactive)	73.1%	81.9%	-2.34% (inactive)	6.39% (inactive)	-10.6% (inactive)	-25.5% (inactive)	-4.99% (inactive)	76% (inactive)	77.8% (inactive)	0.995% (inactive)	0.31% (inactive)
CCOC(=O)c1nc2sc3c(c2c(=O)[nH]1)CCCC3	80.5%	100% (inactive)	80.5% (inactive)	93.8% (inactive)	83.5% (inactive)	-3.7% (inactive)	87.2%	83.5%	-2.31% (inactive)	-16% (inactive)	10.2% (inactive)	12.2% (inactive)	-1.32% (inactive)	107% (inactive)	99.3% (inactive)	2.02% (inactive)	3.93% (inactive)
O=C1c2ccccc2C(Nc2ccc(F)c(Cl)c2)N1Cc1ccco1 (stereo not given)	92%	99% (inactive)	92% (inactive)	58.4% (inactive)	74% (inactive)	-0.96% (inactive)	75%	74%	-1.6% (inactive)	3.83% (inactive)	-5.7% (inactive)	-1.3% (inactive)	-4.57% (inactive)	72.8% (inactive)	77.1% (inactive)	1.6% (inactive)	7.74% (inactive)
CN(C1CCCCC1)S(=O)(=O)c1ccc(S(=O)(=O)N2CCN(CCC#N)CC2)cc1	89.5%	92.5% (inactive)	89.5% (inactive)	98.5% (inactive)	103% (inactive)	27.9% (inactive)	74.8%	103%	-2.27% (inactive)	4.26% (inactive)	-11.3% (inactive)	-3.55% (inactive)	-1.47% (inactive)	97.2% (inactive)	91.5% (inactive)	0.805% (inactive)	1.41% (inactive)
CN(C)CCNc1oc(-c2ccccc2F)nc1C#N	93%	94% (inactive)	93% (inactive)	87.4% (inactive)	105% (inactive)	14.7% (inactive)	90.3%	105%	-4.27% (inactive)	3.77% (inactive)	-13.7% (inactive)	-6.7% (inactive)	1.17% (inactive)	107% (inactive)	107% (inactive)	1.36% (inactive)	1.9% (inactive)
c1ccn2c(SCc3ccc4c(c3)OCCO4)nnc2c1	108%	108% (inactive)	108% (inactive)	93.8% (inactive)	92.1% (inactive)	0.37% (inactive)	91.7%	92.1%	-3.47% (inactive)	1.67% (inactive)	6.86% (inactive)	12.2% (inactive)	-0.85% (inactive)	96.6% (inactive)	99.2% (inactive)	0.305% (inactive)	5.34% (inactive)
CC1CN(c2c3c(nc4ncnn24)CCCC3)CC(C)O1 (stereo not given)	89.5%	88% (inactive)	89.5% (inactive)	102% (inactive)	90.7% (inactive)	4.54% (inactive)	86.2%	90.7%	-4.87% (inactive)	2% (inactive)	3.17% (inactive)	-4.12% (inactive)	-1.41% (inactive)	88.9% (inactive)	90.8% (inactive)	1.57% (inactive)	-1.85% (inactive)
Cc1ccc(NC(=O)c2cc(-c3ccc(C)o3)nc3ccccc23)nc1	80%	74% (inactive)	80% (inactive)	73% (inactive)	4.86% (active)	-0.595% (inactive)	5.45%	4.86%	-7.43% (inactive)	-0.82% (inactive)	3.23% (inactive)	-2.09% (inactive)	-4.08% (inactive)	78.6% (inactive)	84.2% (inactive)	1.21% (inactive)	0.74% (inactive)
CCOC(=O)C(C)Sc1nnc(Cc2cc(=O)[nH]c(=O)[nH]2)n1-c1ccc(Cl)cc1 (stereo not given)	92.5%	96.5% (inactive)	92.5% (inactive)	102% (inactive)	103% (inactive)	4.81% (inactive)	98.2%	103%	1.54% (inactive)	5.5% (inactive)	-16.5% (inactive)	-11.5% (inactive)	0.97% (inactive)	104% (inactive)	105% (inactive)	1.45% (inactive)	5.81% (inactive)
C=C(C)Cn1c(N2CC(C)CC(C)C2)nc2c1c(=O)[nH]c(=O)n2C (stereo not given)	84%	86% (inactive)	84% (inactive)	96.2% (inactive)	83.2% (inactive)	-11.8% (inactive)	95.1%	83.2%	-4.93% (inactive)	1% (inactive)	-5.73% (inactive)	0.695% (inactive)	-5.11% (inactive)	78.3% (inactive)	81.2% (inactive)	1.05% (inactive)	1.9% (inactive)
